# Only some compounds are listed: those with a hit (about 3.1% of all), similar ones and a draw of the others.
# ATG4B inhibitor: inhibitors of human ATG4B cysteine protease; actives 0.51% (n = 340,000); inhibition, % at 8.33 µM; ATG4B cleavage of LC3-PLA2, NBD-HPC fluorescence, 1 h; AID 504462; Q9Y4P1; in the data active = inhibition above about 40%
# Target sequence (Q9Y4P1 whole entry, looked up): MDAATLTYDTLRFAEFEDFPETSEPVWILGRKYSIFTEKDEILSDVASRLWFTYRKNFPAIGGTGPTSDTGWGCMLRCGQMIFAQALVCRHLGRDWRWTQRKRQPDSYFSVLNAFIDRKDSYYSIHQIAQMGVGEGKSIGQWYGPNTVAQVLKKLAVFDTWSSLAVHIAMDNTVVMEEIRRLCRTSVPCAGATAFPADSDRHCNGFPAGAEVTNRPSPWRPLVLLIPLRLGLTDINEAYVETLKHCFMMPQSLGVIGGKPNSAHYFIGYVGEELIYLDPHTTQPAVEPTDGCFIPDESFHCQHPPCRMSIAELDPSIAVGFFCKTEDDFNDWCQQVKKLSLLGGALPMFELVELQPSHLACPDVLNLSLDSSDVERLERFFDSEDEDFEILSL
# Calb FLC: affects C. albicans growth with fluconazole; C. albicans CaCi-2 (fluconazole-resistant clinical isolate) + fluconazole, Alamar Blue growth, 48 h; actives 0.57% (n = 300,000); AID 1979; growth inhibition, % (concentration not given with the values);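 active = growth inhibition above about 58% in most replicates, limit read from the data, passing the limit was not always enough; inconclusive = exactly half the replicates above a set limit; inactive = most replicates below a set limit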;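 note: all wells also contain fluconazole at 8 µg/ml as a sub-toxic cotreatment; 0% = median of DMSO wells and 100% = median of geldanamycin control wells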
# Mot1-301 SUMO: blocks SUMOylation pathway, rescuing yeast Mot1-301 growth; actives 1% (n = 320,000); S. cerevisiae Mot1-301 growth rescue, ATP luminescence, 38.5C; percent above DMSO median, 100 means doubled; growth rescue, % at 18.8 µM;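 active = every valid replicate shows activation above 250% relative to neutral control wells; inactive = the rest, any valid replicate at or below 250%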;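 note: OY570 slx delta 5 strain wells were the positive control but not used for scaling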
# FAS-TE inh: blocks the thioesterase domain of human fatty acid synthase. P49327. recombinant FAS-TE, OMFH fluorogenic substrate, fluorescence endpoint. inhibition, % at 15 µM. actives 0.67% (n = 360,000). AID 602261;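 active = compounds whose normalised, plate-corrected inhibition of enzyme fluorescence in the single-dose primary screen is 50% or more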;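 note: 0% = DMSO with enzyme and 100% = substrate without enzyme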
# NadD block: blocks S. aureus nicotinate mononucleotide adenylyltransferase; actives 0.78% (n = 360,000); purified NadD enzyme, colorimetric absorbance read-out; inhibition, % at 20 µM; in the data active = inhibition above about 26%
# * = called active by the depositor; ? = inconclusive; . = no result shown; + = active, no number; ! = repeats disagree.
SMILES,ATG4B inhibitor,Calb FLC,Mot1-301 SUMO,FAS-TE inh,NadD block
Cc1cccc2c(N=Nc3ccc(S(=O)(=O)Nc4ccc(Cl)cc4)cc3[N+](=O)[O-])c(O)[nH]c12,3,6,-6,8,33*
N#CC1=C(N)Oc2c(ccc3ccccc23)C1c1ccsc1 (configuration not stated),-6,48,-3,10,8
CCn1cc(C(=O)OCC(=O)Nc2cccc(Cl)c2Cl)c(=O)c2ccc(C)nc21,5,106*,-11,9,-2
COc1ccc(N(CC(=O)NCCSc2ccccc2)S(=O)(=O)c2ccccc2)c(OC)c1,1,.,-15,24,-2
Cc1cc(C)nc(SC2=CS(=O)(=O)c3ccccc32)n1,-7,-9,-1,-2,0
N#Cc1ccc(N)cc1OCCCN1CCCCC1,2,.,.,-2,-67
O=C(NCc1ccc(Br)cc1)OC1CC2CC1[C@H]1CCCCN1C2=O (some centres not stated),.,.,.,-8,0
Cc1ccc(C(=O)N2CCC(C(=O)Nc3cccc([N+](=O)[O-])c3)CC2)cc1,-2,3,123,13,-4
CCCn1cc(CN2CCC(n3nccc3NC(=O)c3ccc4c(c3)OCO4)CC2)c(C)n1,-5,-7,0,-4,-5
CC(C)(C)NS(=O)(=O)c1ccc(-c2csnn2)s1,-1,-7,5,3,-24
Cc1ccc(N=C2NC(=O)/C(=C/C=C/c3ccco3)S2)cc1,31,0,12,21,34*
CCN(Cc1ccccc1)S(=O)(=O)c1ccc(C(=O)N(CCCN(C)C)c2nc3cc4c(cc3s2)OCO4)cc1,8,-1,1,18,5
CC(CC(=O)NCc1ccc(Cl)cc1)S(=O)(=O)c1ccc2c(c1)NC(=O)CO2 (configuration not stated),-11,-8,9,-4,-6
Cc1ccc(-c2cc(C(=O)NNC(=O)c3csc(N4CCOCC4)n3)c3ccccc3n2)cc1,-13,.,4,7,15
O=C(CN1C(=O)S/C(=C\c2ccccn2)C1=O)Nc1ccccc1,-5,109*,147,1,-6
Cc1cc(Cl)ccc1OCCCC(=O)OCC(N)=O,1,8,-5,-1,-7
C[N+](C)(C)CCN(Cc1ccc(Cl)cc1)c1ccccn1,-4,1,8,-5,6
CCOc1cccc2sc(N(CCN(CC)CC)C(=O)c3cccc(N4C(=O)CCC4=O)c3)nc12,-13,-9,290*,-5,0
CSc1nc(N(C)C)nc(N(C#N)CCOC(C)=O)n1,8,-1,656*,-11,2
O=C(Nc1ccc(C(=O)O)cc1)Nc1ccc(F)cc1F,-4,-4,-4,-5,-5
Cc1cccc2c(N=NC(=O)c3ccc(NS(=O)(=O)c4cccs4)cc3)c(O)[nH]c12,-4,.,-3,9,61*
Cc1csc(CNc2ncnc3ccc(-c4cccc(Cl)c4)cc23)c1,17,.,116,17,12
Cc1ccc(NC(=O)Nn2cnnc2)c(C)c1,-2,-3,-3,-6,-2
CN(C)c1ccc(/C=C(/NC(=O)c2ccccc2)C(=O)N/N=C/c2ccc([N+](=O)[O-])c(O)c2)cc1,-1,47,-20,4,41*
CCCn1c(N)c(N(CCOC)C(=O)c2cccc(S(=O)(=O)N3CCCc4ccccc43)c2)c(=O)[nH]c1=O,-9,20,19,-4,-1
SMILES,ATG4B inhibitor,Calb FLC,Mot1-301 SUMO,FAS-TE inh,NadD block
COc1ccc(-n2nnnc2S(=O)(=O)CC(=O)N2CCCCC2)cc1,-8,.,486*,40,-3
Oc1c(C(Nc2nccs2)c2ccc(C(F)(F)F)cc2)ccc2cccnc12 (configuration not stated),5,103*,.,4,12
CCCNC(=O)C1(CC2CC(c3ccccc3)=NO2)CCN(C(=O)c2ccccc2)CC1 (configuration not stated),-8,.,5,-12,3
O=C(O)CNC(=S)N(Cc1ccccc1F)C1CCCCC1,2,?,+,-5,-8
COc1cccc(CNC(=S)Nc2cc(C)ccc2C)c1,5,30,-7,-2,1
CCOC(=O)N1CCN(c2ccc(S(=O)(=O)N3CCC(C)CC3)cc2[N+](=O)[O-])CC1,-3,.,.,19,-7
CCCCN=C1NC(=O)C(CC(=O)Nc2ccc(Cl)cc2)S1 (configuration not stated),-12,11,306*,-4,-6
Cc1cc(OCC(=O)C(C)(C)C)c2c(-c3ccccc3)cc(=O)oc2c1,-6,-1,297*,16,-10
CC(C)c1ccc(S(=O)(=O)/N=C2\C=C(NS(=O)(=O)c3ccccc3)C(=O)c3ccccc32)cc1,-29,38,-26,5,41*
S=c1[nH]nc(C2CCCCC2)n1/N=C/c1ccc(Br)s1,4,90*,6,9,8
OCCC1CN(Cc2cccn2-c2cccnc2)CCN1Cc1ccc(F)cc1 (configuration not stated),-1,-9,358*,-8,-1
CN1C(=O)Cc2cc(S(=O)(=O)N3CCN(c4ccc(Cl)cc4)CC3)ccc21,-4,-6,157,5,14
COc1ccc(N=C2NC(=O)/C(=C\C=C\c3ccccc3)S2)cc1,5,36,-16,4,26*
CC1(C(=O)NS(=O)(=O)c2ccccc2)CCN1C(=O)CC1CCCCC1 (configuration not stated),.,.,.,-4,-2
O=C(Cn1cnc2ccccc21)OCC(=O)N1CCCCC1,2,.,-4,-6,0
CN1C(c2ccccc2)CCOS1(=O)=O (configuration not stated),-8,5,8,-13,-1
Cc1ccc(-n2nnc3c(=O)n(Cc4cccc(C)c4)cnc32)cc1,4,-1,405*,13,-4
Cc1cc(C)cc(C(=O)N(CCc2ccccc2)C2CC3CCC(C2)N3C)c1 (configuration not stated),3,-3,83,-2,-11
COc1ccccc1/C=C1\SC(=S)N(NS(=O)(=O)c2ccccc2)C1=O,4,91*,42,7,-3
